TDP1 inh: qHTS Assay for Inhibitors of Tyrosyl-DNA Phosphodiesterase (TDP1); Tyrosyl-DNA phosphodiesterase 1 (Homo sapiens), Q9NUW8; recombinant TDP1, AlphaScreen DNA substrate cleavage; Potency, µM (series often up to 130 µM), for inactives: at the top dose activity change, negative = inhibition, hits mostly inhibitors; 350,000 compounds, 0.28% hits; AID 485290, 2010; further: potency means the concentration at half of the fitted maximal effect; nearly all actives have a fitted effect of over 40% in size
Target sequence (Q9NUW8 whole entry, looked up): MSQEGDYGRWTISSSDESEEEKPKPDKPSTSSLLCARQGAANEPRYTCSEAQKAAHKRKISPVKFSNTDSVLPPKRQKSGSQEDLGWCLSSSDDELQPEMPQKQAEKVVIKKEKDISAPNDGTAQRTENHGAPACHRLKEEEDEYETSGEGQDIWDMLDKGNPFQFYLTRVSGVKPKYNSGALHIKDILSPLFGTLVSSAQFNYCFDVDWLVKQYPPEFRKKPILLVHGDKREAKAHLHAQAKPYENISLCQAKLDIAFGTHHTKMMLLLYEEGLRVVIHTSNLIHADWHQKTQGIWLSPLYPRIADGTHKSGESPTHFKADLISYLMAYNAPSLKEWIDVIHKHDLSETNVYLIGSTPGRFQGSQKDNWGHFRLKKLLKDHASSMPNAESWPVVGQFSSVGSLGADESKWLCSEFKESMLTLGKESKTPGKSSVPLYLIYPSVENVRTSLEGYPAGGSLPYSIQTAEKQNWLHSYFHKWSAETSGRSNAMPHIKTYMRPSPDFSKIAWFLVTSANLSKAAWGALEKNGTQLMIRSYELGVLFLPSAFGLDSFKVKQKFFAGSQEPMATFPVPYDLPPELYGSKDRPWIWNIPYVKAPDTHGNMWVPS
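Enzyme-compound mixtures sat 15 min at room temperature, followed by a 5 min reaction with 15 nM final substrate and 10 min with AlphaScreen beads. Recombinant human Tdp1 was used at 1 nM final.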
DT40 TDP1 no CPT: qHTS for Inhibitors of human tyrosyl-DNA phosphodiesterase 1 (TDP1): qHTS in cells in absence of CPT; DT40 Tdp1-/- hTDP1 cells, no CPT, ATP luminescence, 48 h; Potency, µM (series often up to 46.2 µM), inactives show top-dose activity change, negative = growth inhibition, actives largely listed as inhibitors; 420,000 compounds, 15% hits; AID 686978, 2013; further: potency means the concentration at half of the fitted maximal effect; nearly all actives have a fitted effect of over 55% in size
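Camptothecin absent (DMSO only). Human TDP1-complemented DT40 knockout cells, 400 cells/well, 37 °C for minimum 48 hr; ATP measured via CellTiter-Glo, 30 min dark incubation, luminescence.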
IL1B secr inh: qHTS for Inhibitors of Inflammasome Signaling: IL-1-beta AlphaLISA Primary Screen. THP-1 LPS/ATP IL-1B secretion, AlphaLISA, 16 h; stronger effect = lower value. activity change, % at 57.5 µM. 360,000 compounds, 4.7% hits. AID 743279, 2014; in the data active means activity change below about -50%; inconclusive means mostly about -30% to -49%
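THP-1 cells pretreated 1 hr with compounds (up to 57.5 uM final), then stimulated with LPS (250 ng/mL final) plus ATP (1.25 mM final); secreted IL-1B measured by AlphaLISA after 16 hr, decreased signal indicating inhibition.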
Giardia kill: Small Molecules that selectively kill Giardia lamblia: qHTS; 340,000 compounds, 0.15% hits; activity change, % at 7.66 µM, hits read low; Giardia lamblia trophozoite viability; AID 540267, 2011; in the data active means activity change below about -80%; inconclusive means between about -30% and that limit;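 further: parasites exposed to compound for two days anaerobically before the ATP read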
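Trophozoite viability was measured as ATP-dependent luminescence, read 15-30 min after reagent addition. Before that, parasites at 100 cells/well were exposed to compounds for 48 h, anaerobically, at 37 deg C.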
ELG1 repair inh: qHTS screen for small molecules that inhibit ELG1-dependent DNA repair in human embryonic kidney (HEK293T) cells expressing luciferase-tagged ELG1; HEK293T ELG1-luciferase reporter, luminescence, 16 h; DNA damage induced by 5-fluorouridine; Potency, µM (highest dose often 46.1 µM), for the others: at the highest dose activity change, negative = inhibition, hits mostly inhibitors; 330,000 compounds, 2.3% hits; AID 504467, 2011; further: potency means the concentration at half of the fitted maximal effect; nearly all actives have a fitted effect of over 55% in size
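Quantitative HTS, concentration-response format. 2,000 cells/well co-treated with 5-fluorouridine and compound, 16 hr in 5% CO2 at 37 °C; ONE-Glo luminescence read after 30 min.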
TDP1 cell CPT: qHTS for Inhibitors of human tyrosyl-DNA phosphodiesterase 1 (TDP1): qHTS in cells in presence of CPT; chicken DT40 Tdp1-/-;hTDP1 cells + 20 nM CPT, ATP luminescence, 48 h; Potency, µM (series often up to 46.2 µM), for inactives: top-dose activity change, negative = growth inhibition, most hits filed as inhibitors; 420,000 compounds, 12% hits; further: potency means the concentration at half of the fitted maximal effect; nearly all actives have a fitted effect of over 55% in size
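Chicken DT40 Tdp1-/- cells stably complemented with human TDP1 were seeded at 400 cells/well in medium containing 20 nM camptothecin, exposed to pin-transferred compounds, and grown at 37 °C for at least 48 hr. Viability was read as ATP luminescence.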
* marks the source's active call; other numbers are inactive results; ? = inconclusive; . = no result given; [ ] = dose if it differs, or a comment. Most compounds without a hit are left out; they make up all but 19% or so of the library. Unless noted, the call rests on the fitted dose curve; in most records, active means well fitted curve in the direction sought with a large enough effect; inconclusive means small, poorly fitted or top-dose-only effect, or another doubt; inactive means no such curve, though single readings can be large; an effect the other way counts as inactive or inconclusive. On the % scale 0 is the no-effect control and ±100 the full control effect.

SMILES | TDP1 inh | DT40 TDP1 no CPT | IL1B secr inh | Giardia kill | ELG1 repair inh | TDP1 cell CPT
CCOc1ccc(S(=O)(=O)N2CCC(n3c(C)nc4cccnc43)CC2)cc1 | 5.3% | 11.6µM* | . | . | . | 20.6µM*
O=C(C[C@H]1C/C=C\C[C@H](NC(=O)OCC2c3ccccc3-c3ccccc32)C(=O)OC[C@H](Cc2ccccc2)NC1=O)N[C@H](CO)Cc1ccccc1 | -4.6% | 5.17µM* | 7.6 | -4.6 | 11.0% | 5.17µM*
Cc1ccccc1CNC(=O)CCNS(=O)(=O)c1ccc(OC(F)(F)F)cc1 | -0.3%[56.1 µM] | ? | 15.5 | 5.7 | 7.5% | 0.9%
Cc1ccc(S(=O)(=O)Nc2ccccc2C(C(=O)OC(C)(C)C)C(=O)OC(C)(C)C)cc1 | . | ? | -4.4 | . | . | ?
COc1ccc(/C=N/NC(=O)Cc2cc(OC)c(OC)cc2[N+](=O)[O-])cc1 | 5.4% | -9.2% | 0.0 | -19.8 | -10.8% | -6.6%
CN(C)c1ccc(/C=N/NC(=O)c2cc(-c3ccc4c(c3)OCO4)n[nH]2)cc1 | 5.1% | 20.6µM* | 19.5 | -8.6 | 26.8% | 18.4µM*
O=C(NCc1ccc2c(c1)OCO2)c1nc(S(=O)(=O)Cc2ccccc2)ncc1Cl | 6.4% | 4.11µM* | -104.1* | 2.1 | -12.4% | 2.59µM*
CCCn1c(N)c(C(=O)COc2ccc(Br)cc2F)c(=O)n(C)c1=O | 3.5% | ? | 10.4 | -7.2 | ? | 14.6µM*
O=C(C[n+]1ccc2ccccc2c1)c1cccc2ccccc12 | 0.0% | 8.2µM* | ? | 4.0 | ? | 13µM*
COc1ccc(N=C2NC(=O)/C(=C\c3ccco3)S2)cc1 | 0.0% | ? | 3.0 | -7.7 | 0.0% | -11.9%
CC(=O)Nc1ccc(NC2=C(Cl)C(=O)c3ccccc3C2=O)cc1 | -2.7% | ? | -97.6* | 2.9 | ? | ?
CC1(C(=O)Nc2cccc3cccnc23)CCN1C(=O)Cc1ccc(Cl)cc1Cl (centres undefined) | . | 20.6µM* | -21.6 | . | . | 20.6µM*
O=C(c1cnn2cccnc12)N1CCOc2ccc(C(O)C(c3ccccc3)c3ccccc3)cc2C1 (centres undefined) | . | ? | . | . | . | -1.4%[9.04 µM]
O=C(/C=C/c1ccco1)NC(=S)Nc1cccc(C(=O)O)c1 | . | 2.3% | 7.2 | -20.4 | ? | -25.4%
Nc1c2c(nc3ccn(-c4ccccc4)c(=O)c13)CCCCC2 | -3.1% | ? | -58.3* | -2.5 | ? | -12.4%
COC(=O)C1CCCCN1Cc1ccc2c(c1)CN(C(=O)c1csc(-c3cccs3)n1)CCO2 (centres undefined) | . | ? | . | . | . | -3.5%[9.04 µM]
CCCOc1ccc(C(O)C(CN2CCOCC2)c2ccccc2)cc1 (centres undefined) | 1.0% | -11.8% | -1.6 | 18.1 | -4.3% | 9.8%
Cc1ccc(CNC(=O)COC(=O)c2nc(-c3ccccc3)oc2C)cc1 | -3.0% | -24.0% | 14.7 | -7.0 | ? | -24.2%
CN(C(=O)COC(=O)/C=C/c1cn(-c2ccccc2)nc1-c1ccc2c(c1)OCCO2)C1CCS(=O)(=O)C1 (centres undefined) | 3.6% | 14.6µM* | ? | -10.3 | 20.6µM* | ?
Cc1cccc(C)c1Nc1c(-c2ccccc2Cl)nc2cnccn12 | 0.0% | 20.6µM* | . | . | . | ?
N#Cc1nc(-c2cccc(Cl)c2)oc1N1CCC(C(N)=O)CC1 | . | -23.2% | -20.6 | -19.0 | 0.6% | -15.6%
Cc1cc(N2CCN(C(=O)c3ccco3)CC2)c2ccccc2n1 | 4.1% | -14.2% | -2.0 | -13.1 | -9.1% | -15.3%
CCC(=O)N1CCCc2cc(S(=O)(=O)N3CCC(C(=O)Nc4ccc(F)c(F)c4)CC3)ccc21 | 5.5% | 11.6µM* | . | . | . | -86.7%
O=C(CO/N=C/c1ccc(OC(F)F)cc1)NC1CCCC1 | 2.6% | -27.1% | -14.4 | -2.9 | -16.0% | -20.5%
CN(Cc1ccccc1)c1nc2c(c(=O)n(C)c(=O)n2C)n1CCSc1ncccn1 | 2.1% | 18.4µM* | 6.1 | 38.4 | ? | 23.1µM*
SMILES | TDP1 inh | DT40 TDP1 no CPT | IL1B secr inh | Giardia kill | ELG1 repair inh | TDP1 cell CPT
COc1ccc(Cc2nc3ccc(C(=O)N4CCCCC4CO)cc3o2)cc1OC (centres undefined) | . | 20.6µM* | 9.5 | . | . | ?
CC(C)C[C@H](NC(=O)[C@@H]1Cc2c([nH]c3ccccc23)C2c3ccccc3C(=O)N21)C(=O)NCC1CCCO1 (some centres undefined) | . | ? | -20.2 | -6.8 | -23.8% | 16.4µM*
Cc1ccccc1NCc1nnc2n1CCCCC2 | 5.1% | -27.4% | -15.8 | 9.1 | 0.7% | -4.2%
CN(/N=C\c1ccc(O)c(O)c1)c1nc(-c2ccccc2)cc(-c2ccccc2)n1 | 7.9% | 1.46µM* | -60.7* | -20.4 | 13µM* | 0.82µM*
N=c1c(C(=O)NCCN2CCOCC2)cc2c(=O)n3ccccc3nc2n1CCc1ccccc1 | 1.0% | 23.1µM* | 2.3 | -0.6 | 6.7% | ?
O=c1ccc(-c2ccc(S(=O)(=O)Nc3cccc([N+](=O)[O-])c3)s2)n[nH]1 | -0.5% | 17.7% | 12.0 | -0.9 | 7.6% | -7.2%
Cc1cccc(N(C)c2nc3ccc(C(=O)c4ccccc4)cc3n3c(C)nnc23)c1 | -2.8% | 20.6µM* | . | . | . | ?
Nc1ncnc2c1ncn2[C@H]1O[C@@H](CSCC[C@@H](N)C(=O)O)[C@H](O)[C@@H]1O | 3.7% | -0.7% | . | . | . | 17.0%
COc1cccc(-c2nn(-c3ccc(C)cc3)cc2C(=O)N(C)CC(=O)Nc2cccc(F)c2)c1 | 1.0% | ? | 0.0 | -3.7 | 13µM* | 18.4µM*
COc1ccc(-c2cc3nc(C4CCN(C(=O)OC(C)(C)C)CC4)c(C(=O)Nc4cc(Cl)cc(Cl)c4)cn3n2)cc1 | 1.3% | ? | . | . | . | -35.2%
CCC1=Nc2cc(C(=O)NCc3ccccc3OC)ccc2Sc2ccc(Cl)cc21 | 7.8% | ? | . | . | . | ?
N#Cc1ccc(CN2CCC3(CC2)CCN(S(=O)(=O)c2ccccc2)CC3)cc1 | . | 16.4µM* | . | . | . | ?
O=C(c1ccc2ccccc2c1)C1CCCN(C(=O)CN2C(=O)CSC2=O)C1 (centres undefined) | 2.7% | -14.1% | -0.6 | 29.8 | ? | -8.5%
COc1ccc(-c2nc(-c3ccccc3)oc2NC(C)C)cc1 | 7.5% | . | . | . | . | .

Screening results: PubChem BioAssay, National Center for Advancing Translational Sciences (NCATS)
